Screening data from PubChem.
ssDAF12 agonist = activates DAF-12 receptor from parasite S. stercoralis; hit rate 1% among 370,000; activation, % at 6.8 µM; AID 652126; HEK293 ssDAF-12/GRIP1 lit1-tk-luc reporter, luminescence; % of 3 µM dafachronic acid response;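 active = activation above the mean over all tested compounds plus 3 SD, cut at about 0.9% in these data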
hcDAF12 agonist = activators of H. contortus DAF-12 nuclear receptor. hit rate 1.4% among 370,000. HEK293 hcDAF-12 lit1-tk-luc reporter, luminescence; 0% DMSO, 100% Δ7-dafachronic acid. AID 652067. activation, % at 6.8 µM;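 active = activation above the mean of all tested compounds plus 3 SD, cut at about 5.5% in these data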
hgDAF-12 ag = hgDAF-12 agonism, primary luciferase screen; HEK293 GAL4-hgDAF12 UAS-luciferase reporter, agonist luminescence; normalized to butyrate control; activation, % at 6.8 µM; hit rate 1.8% among 370,000;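 active = activation above a cutoff set at the mean of all screened compounds plus 3 SD, cut at about 10% in these data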
DAX1 inh-1 = NR0B1 (DAX1) inhibition; AID 504766; hit rate 0.99% among 340,000; inhibition, % at 6.75 µM; HEK293 Gal4-DAX1 luciferase reporter, luminescence; P51843;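 active = inhibition above the mean over all tested compounds plus 3 SD, cut at about 4.2% in these data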;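 note: inhibition shows as a rise in luminescence from relieved DAX1 repression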
Target sequence (P51843 207-470 limits assumed): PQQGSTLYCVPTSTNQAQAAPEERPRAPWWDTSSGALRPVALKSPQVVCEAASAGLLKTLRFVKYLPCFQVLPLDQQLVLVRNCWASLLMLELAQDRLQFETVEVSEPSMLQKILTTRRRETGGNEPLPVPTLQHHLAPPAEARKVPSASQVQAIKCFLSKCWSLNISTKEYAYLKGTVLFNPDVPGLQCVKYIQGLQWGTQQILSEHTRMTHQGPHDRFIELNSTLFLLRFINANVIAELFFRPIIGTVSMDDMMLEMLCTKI
DAX1 inh-2 = blocks DAX1 repression of SF-1 activated StAR promoter | HEK293T StAR-luciferase reporter, SF-1/DAX-1 repression relief | AID 652010 | hit rate 1.1% among 370,000 | inhibition, % at 6.8 µM;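 active = inhibition above the mean over all tested compounds plus 3 SD, cut at about 3.6% in these data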;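 note: higher inhibition means more luminescence from relief of DAX-1 repression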
Hits are given with their value. The list is not random: actives were taken first. Their share in the collection is about 4.1%.

CN(C)C(=O)N1CCN(C(=O)[C@H](CCc2ccccc2)NC(=O)[C@H]2O[C@@H](n3cnc4c(N)ncnc43)[C@H](O)[C@@H]2O)CC1 was read as ssDAF12 agonist inactive, hcDAF12 agonist inactive, hgDAF-12 ag inactive and DAX1 inh-2 inactive.
For COc1cccc2cc3c(nc12)C[C@@H]1CCCC(=O)N2CCC[C@@]12C3 the results were ssDAF12 agonist inactive, hcDAF12 agonist inactive and hgDAF-12 ag inactive.
O=C(CN1CCc2ccccc2C1)Nc1ccc(F)cc1 was read as ssDAF12 agonist inactive, hcDAF12 agonist inactive, hgDAF-12 ag inactive, DAX1 inh-1 4.2 and DAX1 inh-2 inactive.
`C[C@@H]1COc2cc(N3CCCC3)ccc2S(=O)(=O)N1C` gave ssDAF12 agonist inactive, hcDAF12 agonist inactive, hgDAF-12 ag inactive and DAX1 inh-2 inactive.
Screening Cn1cccc1CN1CCC[C@]2(N[C@H](c3ccccc3)[C@@H]3C(=O)N(Cc4ccccc4)C(=O)[C@@H]32)C1=O returned ssDAF12 agonist inactive, hcDAF12 agonist inactive, hgDAF-12 ag inactive, DAX1 inh-1 inactive and DAX1 inh-2 inactive.
`COc1ccc(C2NC(=O)c3ccccc3N2)cc1OC` (centres undefined) gave ssDAF12 agonist inactive, hcDAF12 agonist inactive, hgDAF-12 ag inactive, DAX1 inh-1 inactive and DAX1 inh-2 inactive.
O=c1c(-c2ccccc2)n[nH]c2ccccc12 was read as ssDAF12 agonist inactive, hcDAF12 agonist inactive, hgDAF-12 ag 11, DAX1 inh-1 inactive and DAX1 inh-2 inactive.
`O=C(Nc1cccc(F)c1)OCCCN1CCC2(CCC(c3ccccc3)CC2)C1` (centres undefined) gave ssDAF12 agonist inactive, hcDAF12 agonist inactive, hgDAF-12 ag inactive and DAX1 inh-2 inactive.
For CCOP(=O)(OCC)C(NC(=O)Nc1ccc(Cl)cc1)C(=O)N(CC)CC (centres undefined) the results were ssDAF12 agonist 1.5, hcDAF12 agonist inactive, hgDAF-12 ag inactive, DAX1 inh-1 inactive and DAX1 inh-2 inactive.
`O=C(OCC(=O)N1CCN(c2ccccc2)CC1)c1cccc([N+](=O)[O-])c1` gave ssDAF12 agonist inactive, hcDAF12 agonist inactive, hgDAF-12 ag inactive, DAX1 inh-1 inactive and DAX1 inh-2 inactive.
COC(=O)c1sccc1NC(=O)Nc1ccc(Cl)c(Cl)c1 was read as ssDAF12 agonist inactive, hcDAF12 agonist inactive, hgDAF-12 ag 11, DAX1 inh-1 inactive and DAX1 inh-2 inactive.
Screening Nc1c(C(=O)c2cccs2)oc2ccccc12 returned ssDAF12 agonist inactive, hcDAF12 agonist 6.1, hgDAF-12 ag inactive, DAX1 inh-1 inactive and DAX1 inh-2 inactive.
`Clc1ccc(OCCn2ccnc2)c(Br)c1` gave ssDAF12 agonist inactive, hcDAF12 agonist inactive, hgDAF-12 ag inactive, DAX1 inh-1 inactive and DAX1 inh-2 inactive.
CCOc1ccc(-c2csc(NC(=O)CSC3=NC(=O)CN3C(C)=O)n2)c2ccccc12 was read as ssDAF12 agonist inactive, hcDAF12 agonist inactive, hgDAF-12 ag 11, DAX1 inh-1 inactive and DAX1 inh-2 inactive.
Screening CN1Cc2c(N3CCOCC3)nc3sc(C#N)c(N)c3c2CC1(C)C returned ssDAF12 agonist inactive, hcDAF12 agonist inactive, hgDAF-12 ag inactive, DAX1 inh-1 5.4 and DAX1 inh-2 inactive.
`O=C(O)c1[nH]c2ccccc2c1C(c1ccccc1)c1c(C(=O)O)[nH]c2ccccc12` gave ssDAF12 agonist inactive, hcDAF12 agonist inactive, hgDAF-12 ag inactive, DAX1 inh-1 inactive and DAX1 inh-2 inactive.
For CCOC(=O)[C@@]12CN(C(=O)OC(C)(C)C)CC=C1N(Cc1ccc(OC)cc1)C(=O)[C@H]2CC(=O)NCCCN1CCCC1=O the results were ssDAF12 agonist inactive, hcDAF12 agonist inactive, hgDAF-12 ag inactive and DAX1 inh-2 inactive.
CC1CC2CCCC(O)=C2C(=O)O1 (centres undefined) was read as ssDAF12 agonist inactive, hcDAF12 agonist inactive, hgDAF-12 ag inactive, DAX1 inh-1 4.3 and DAX1 inh-2 inactive.
`COC(=O)c1ccc(N=NNc2ccccc2)cc1` gave ssDAF12 agonist inactive, hcDAF12 agonist inactive, hgDAF-12 ag 11, DAX1 inh-1 inactive and DAX1 inh-2 4.1.
`CC(=O)Nc1cccc(-c2ccnc3c2CC(C)(C(=O)Nc2cccc(NS(C)(=O)=O)c2)O3)c1` (centres undefined) gave ssDAF12 agonist inactive, hcDAF12 agonist inactive, hgDAF-12 ag inactive and DAX1 inh-2 inactive.
For Cc1ccc(OCCC(=O)OCC(=O)Nc2ccc3[nH]c(=O)[nH]c3c2)cc1 the results were ssDAF12 agonist inactive, hcDAF12 agonist inactive, hgDAF-12 ag inactive, DAX1 inh-1 inactive and DAX1 inh-2 inactive.
For Cc1ccc(NC(=O)c2cc(-c3ccco3)on2)cc1 the results were ssDAF12 agonist inactive, hcDAF12 agonist inactive, hgDAF-12 ag inactive, DAX1 inh-1 inactive and DAX1 inh-2 inactive.
Screening Cc1nn(Cc2ccccc2)c(Cl)c1/C=N/NC(=O)c1cccnc1 returned ssDAF12 agonist 14.9, hcDAF12 agonist inactive, hgDAF-12 ag inactive, DAX1 inh-1 inactive and DAX1 inh-2 inactive.
Cc1ccc(OCC(=O)NC(=S)Nc2cccc(C)n2)cc1 was read as ssDAF12 agonist inactive, hcDAF12 agonist inactive, hgDAF-12 ag inactive, DAX1 inh-1 7.8 and DAX1 inh-2 inactive.
For CCN1C(=O)C(CC(=O)Nc2ccc(OC)cc2)N(Cc2cccnc2)C1=S (centres undefined) the results were ssDAF12 agonist 2.7, hcDAF12 agonist inactive, hgDAF-12 ag inactive, DAX1 inh-1 inactive and DAX1 inh-2 inactive.
Screening COc1ccc2c(n1)Sc1nc3ccccc3nc1N2 returned ssDAF12 agonist inactive, hcDAF12 agonist inactive, hgDAF-12 ag inactive, DAX1 inh-1 5.5 and DAX1 inh-2 inactive.
`O=C(N/N=C/c1ccccc1[N+](=O)[O-])c1cnccn1` gave ssDAF12 agonist inactive, hcDAF12 agonist inactive, hgDAF-12 ag inactive, DAX1 inh-1 4.3 and DAX1 inh-2 inactive.
`O=Cc1c(C(=O)O)n(CC(=O)O)c2ccccc12` gave ssDAF12 agonist inactive, hcDAF12 agonist 5.8, hgDAF-12 ag inactive, DAX1 inh-1 inactive and DAX1 inh-2 inactive.
`CN1CC=C(c2ccc(C(F)(F)F)cc2)N(c2ccccc2)C1=O` gave ssDAF12 agonist inactive, hcDAF12 agonist inactive, hgDAF-12 ag inactive and DAX1 inh-2 inactive.
Screening Nc1nc(CSc2ccccn2)nc(Nc2ccccc2)n1 returned ssDAF12 agonist inactive, hcDAF12 agonist inactive, hgDAF-12 ag 11, DAX1 inh-1 inactive and DAX1 inh-2 inactive.
For C/C(CCc1ccc2c(c1)OCO2)=N\NC(=O)c1ccc(C)cc1C the results were ssDAF12 agonist inactive, hcDAF12 agonist inactive, hgDAF-12 ag 13, DAX1 inh-1 inactive and DAX1 inh-2 inactive.
`C[C@@H]1ON(C)[C@H]2C[C@H]3c4[nH]c5c(-c6ccccc6F)cccc5c4CCN3C(=O)[C@@H]12` gave ssDAF12 agonist inactive, hcDAF12 agonist inactive, hgDAF-12 ag inactive and DAX1 inh-2 inactive.
Cc1cccc2sc(NC(=O)c3cc(S(=O)(=O)N(C)C)ccc3N3CCCC3)nc12 was read as ssDAF12 agonist inactive, hcDAF12 agonist inactive, hgDAF-12 ag inactive, DAX1 inh-1 inactive and DAX1 inh-2 inactive.
CN(C)N1C(N)=C(C#N)C(c2cccs2)C2=C1CC(C)(C)CC2=O (centres undefined) was read as ssDAF12 agonist 2.0, hcDAF12 agonist inactive, hgDAF-12 ag inactive and DAX1 inh-2 inactive.
